Assay results: PubChem BioAssay (EPA / NIEHS)
Activity calls are given as the source filed them. The calls were made as follows: active = hit-call score of the fitted dose curve at least 0.9, where 1 is the maximum; inactive = score below 0.9.

Key:
[1] = ATG_AP_1_CIS: Attagene CIS-FACTORIAL HepG2 Assay for human Activator Protein 1 (AP-1) (AID 2282931); conditions: HepG2 Attagene cis-factorial AP-1 reporter mRNA; actives raise or lower the signal
Method in brief: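 HepG2, transient cis-reporter transfection; 24 h; readout RT-PCR/CE fluorescence; DMSO baseline, gain and loss fitted.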

[2] = ATG_AP_2_CIS: Attagene CIS-FACTORIAL HepG2 Assay for human Activator Protein 2 (AP-2) (AID 2282932); conditions: HepG2 AP-2 cis-reporter, Attagene transcription factor profiling; actives raise or lower the signal
Method in brief: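 HepG2 cells were transiently transfected with multiple cis-promoter reporter transcription units and dosed for 24 h. Reporter mRNA was measured by RT-PCR with capillary electrophoresis fluorescence; bidirectional fits relative to DMSO baseline.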

[3] = ATG_BRE_CIS: Attagene CIS-FACTORIAL HepG2 Assay for human Bone Morphogenetic Protein (BMP) Response Element (BRE) (AID 2282933); conditions: HepG2 BMP response element reporter, Attagene transcription factor profiling; actives raise or lower the signal
Method in brief: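 Multiplexed cis-reporter assay, HepG2, 24 h exposure. mRNA from reporter units quantified via RT-PCR/CE; DMSO baseline; bidirectional curve fit.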

[4] = molecular target: Retinoic acid receptor alpha (Homo sapiens) (UniProt P10276); assay: ATG_DR5_RAR_CIS: Attagene CIS-FACTORIAL HepG2 Assay for human Retinoic Acid Receptor Alpha (RARE), DR5 submotif (AID 2282934); conditions: HepG2 Attagene cis-factorial RARE DR5 reporter, mRNA; actives raise or lower the signal;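 as to AC50: reporter responds to endogenous RAR alpha beta and gamma in HepG2 not RARA alone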
Retinoic acid receptor alpha (Homo sapiens), sequence (P10276 whole entry, looked up): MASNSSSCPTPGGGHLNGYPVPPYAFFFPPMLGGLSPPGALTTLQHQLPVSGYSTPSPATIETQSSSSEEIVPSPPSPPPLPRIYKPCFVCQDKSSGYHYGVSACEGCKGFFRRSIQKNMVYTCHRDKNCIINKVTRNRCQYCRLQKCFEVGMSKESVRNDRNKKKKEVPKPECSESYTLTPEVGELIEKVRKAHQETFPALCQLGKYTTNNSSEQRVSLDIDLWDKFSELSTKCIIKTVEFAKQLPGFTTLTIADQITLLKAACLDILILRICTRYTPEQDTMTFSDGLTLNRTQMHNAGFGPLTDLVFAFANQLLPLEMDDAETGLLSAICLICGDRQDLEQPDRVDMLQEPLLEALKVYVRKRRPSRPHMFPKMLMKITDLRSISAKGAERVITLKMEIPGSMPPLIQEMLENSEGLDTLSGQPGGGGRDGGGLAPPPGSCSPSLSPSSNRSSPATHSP
Method in brief: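 Endpoint fitted in both directions relative to DMSO as negative control. It reflects DR5 cis-element reporter mRNA induction in transiently transfected HepG2 cells, measured 24 h after dosing through RT-PCR and fluorescent capillary electrophoresis.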

[5] = molecular target: Transcription factor E2F1 (Homo sapiens) (UniProt Q01094); assay: ATG_E2F_CIS: Attagene CIS-FACTORIAL HepG2 Assay for human E2F Transcription Factor 1 (AID 2282935); conditions: HepG2 Attagene cis-reporter, E2F reporter RNA transcripts; actives raise or lower the signal
Transcription factor E2F1 (Homo sapiens), sequence (Q01094 whole entry, looked up): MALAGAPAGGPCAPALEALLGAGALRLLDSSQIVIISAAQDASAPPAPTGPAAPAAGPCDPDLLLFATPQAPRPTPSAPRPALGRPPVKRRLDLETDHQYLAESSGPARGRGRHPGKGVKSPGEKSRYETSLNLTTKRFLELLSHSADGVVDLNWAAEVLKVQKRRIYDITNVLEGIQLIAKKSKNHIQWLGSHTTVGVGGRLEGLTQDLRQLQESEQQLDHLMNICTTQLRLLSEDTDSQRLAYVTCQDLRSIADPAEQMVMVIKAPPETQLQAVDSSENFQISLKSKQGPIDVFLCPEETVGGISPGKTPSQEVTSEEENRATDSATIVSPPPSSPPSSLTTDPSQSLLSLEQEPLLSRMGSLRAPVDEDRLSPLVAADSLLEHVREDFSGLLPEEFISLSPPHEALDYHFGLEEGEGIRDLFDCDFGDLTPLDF
Method in brief: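 HepG2 cells transiently transfected with multiplexed cis-element reporter units, dosed for 24 h. Reporter mRNA measured by RT-PCR, 6-FAM primer-extension labeling, HpaI digestion and capillary electrophoresis; bidirectional fit versus DMSO baseline.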

[6] = ATG_E_Box_CIS: Attagene CIS-FACTORIAL HepG2 Assay for human Enhancer Box (E-box) (AID 2282936); conditions: HepG2 E-box cis-reporter transcription, actives raise or lower the signal
Method in brief: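 HepG2 cells transiently transfected with multiplexed cis-element reporter units sensing endogenous transcription factor activity; 24 h compound exposure. Reporter mRNA measured by RT-PCR, 6-FAM primer extension, HpaI digestion and capillary electrophoresis; bidirectional fit versus DMSO.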

[7] = ATG_M_61_CIS: Attagene CIS-FACTORIAL HepG2 Assay for M61 Transcription Factor (Internal Marker) (AID 2282937); conditions: HepG2 Attagene CIS-FACTORIAL M61 internal marker reporter; actives raise or lower the signal
Method in brief: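 Transfect HepG2 with MRTUs; dose 24 h; isolate RNA; reverse-transcribe with DNase I treatment; PCR-amplify, FAM-label and cut with HpaI for 2 h at 37 C; resolve by CE. Bidirectional fitting against DMSO.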

[8] = ATG_EGR_CIS: Attagene CIS-FACTORIAL HepG2 Assay for human Early Growth Response 1 (EGR1) (AID 2282938); conditions: HepG2 Attagene CIS-FACTORIAL EGR reporter mRNA; actives raise or lower the signal
Method in brief: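 After a 24 h treatment of transiently transfected HepG2 cells, total RNA was reverse-transcribed and reporter sequences PCR-amplified, labelled and run on capillary electrophoresis. Reporters sit under cis-regulatory promoters sensing endogenous factors.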

[9] = ATG_ERE_CIS: Attagene CIS-FACTORIAL HepG2 Assay for Estrogen Response Element (ERE) (AID 2282940); conditions: HepG2 ERE cis-reporter, Attagene RNA transcript; actives raise or lower the signal
Method in brief: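 Fluorescence of capillary-separated, FAM-labelled reporter cDNA fragments indicates reporter mRNA levels in HepG2 cells exposed to chemicals for 24 h. Transient transfection with cis-regulated units; data fitted in both directions against DMSO.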

[10] = ATG_Ets_CIS: Attagene CIS-FACTORIAL HepG2 Assay for human Erythroblast Transformation Specific (ETS) (AID 2282941); conditions: HepG2 ETS cis-reporter transcription, actives raise or lower the signal
Method in brief: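 Steps: transfect HepG2 with multiple reporter units; treat compound 24 h; isolate RNA, DNase-treat, reverse-transcribe; PCR-amplify, label with 6-FAM, digest with HpaI; separate by capillary electrophoresis. Activity fitted both directions versus DMSO.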

[11] = molecular target: Hepatocyte nuclear factor 3-beta (Homo sapiens) (UniProt Q9Y261); assay: ATG_FoxA2_CIS: Attagene CIS-FACTORIAL HepG2 Assay for human Forkhead box A2 (FOXA2) (AID 2282942); conditions: HepG2 cis-reporter transcription factor activity, 24 h; actives raise or lower the signal
Hepatocyte nuclear factor 3-beta (Homo sapiens), sequence (Q9Y261 whole entry, looked up): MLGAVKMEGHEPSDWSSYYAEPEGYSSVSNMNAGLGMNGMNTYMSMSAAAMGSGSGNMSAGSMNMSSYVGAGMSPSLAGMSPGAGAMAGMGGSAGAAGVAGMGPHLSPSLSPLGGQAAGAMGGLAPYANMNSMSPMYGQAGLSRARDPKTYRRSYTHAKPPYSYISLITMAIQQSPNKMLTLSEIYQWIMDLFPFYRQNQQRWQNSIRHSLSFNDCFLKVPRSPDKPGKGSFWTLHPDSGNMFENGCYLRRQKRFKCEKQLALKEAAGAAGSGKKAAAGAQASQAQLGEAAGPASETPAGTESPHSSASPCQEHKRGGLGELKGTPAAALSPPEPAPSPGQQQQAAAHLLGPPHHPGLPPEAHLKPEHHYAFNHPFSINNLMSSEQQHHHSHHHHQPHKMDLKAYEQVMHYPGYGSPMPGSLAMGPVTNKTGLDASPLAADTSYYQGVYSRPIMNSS
Method in brief: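 24 h dosing of HepG2 bearing cis-reporter constructs; mRNA readout by RT-PCR/CE fluorescence; bidirectional fit, DMSO baseline.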

[12] = ATG_FoxO_CIS: Attagene CIS-FACTORIAL HepG2 Assay for human Forkhead box O (FoxO) (AID 2282943); conditions: HepG2 Attagene cis-reporter, FoxO element, mRNA; actives raise or lower the signal
Method in brief: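 Values reflect reporter mRNA induction or loss in HepG2 cells 24 h post-dosing, fitted bidirectionally with DMSO as negative control and baseline. Detection used RT-PCR and fluorescence capillary electrophoresis.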

[13] = ATG_GATA_CIS: Attagene CIS-FACTORIAL HepG2 Assay for human GATA Binding Protein (AID 2282944); conditions: HepG2 GATA cis-element reporter, Attagene multiplex mRNA; actives raise or lower the signal
Method in brief: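 After transfecting HepG2 cells with multiple cis-regulated reporter units, chemicals are dosed for 24 h; isolated RNA undergoes RT-PCR and fluorescent labeling before capillary electrophoresis, with activity expressed against DMSO.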

[14] = ATG_GLI_CIS: Attagene CIS-FACTORIAL HepG2 Assay for human Zinc Finger Protein GLI1 (AID 2282945); conditions: HepG2, Attagene cis-factorial reporter mRNA, GLI element; actives raise or lower the signal
Method in brief: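 HepG2 cells transiently transfected with cis-promoter multiplexed reporter units report endogenous transcription factor activity. After 24 h chemical exposure, reporter mRNA was quantified by RT-PCR, 6-FAM labelling, HpaI digestion and capillary electrophoresis, with bidirectional fitting against DMSO.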

[15] = molecular target: Bile acid receptor (Homo sapiens) (UniProt Q96RI1); assay: ATG_IR1_CIS: Attagene CIS-FACTORIAL HepG2 Assay for human Nuclear Receptor Subfamily 1 Group H Member 4 (NR1H4), IR1 submotif (AID 2282946); conditions: IR1 reporter transcription, actives raise or lower the signal
Bile acid receptor (Homo sapiens), sequence (Q96RI1 whole entry, looked up): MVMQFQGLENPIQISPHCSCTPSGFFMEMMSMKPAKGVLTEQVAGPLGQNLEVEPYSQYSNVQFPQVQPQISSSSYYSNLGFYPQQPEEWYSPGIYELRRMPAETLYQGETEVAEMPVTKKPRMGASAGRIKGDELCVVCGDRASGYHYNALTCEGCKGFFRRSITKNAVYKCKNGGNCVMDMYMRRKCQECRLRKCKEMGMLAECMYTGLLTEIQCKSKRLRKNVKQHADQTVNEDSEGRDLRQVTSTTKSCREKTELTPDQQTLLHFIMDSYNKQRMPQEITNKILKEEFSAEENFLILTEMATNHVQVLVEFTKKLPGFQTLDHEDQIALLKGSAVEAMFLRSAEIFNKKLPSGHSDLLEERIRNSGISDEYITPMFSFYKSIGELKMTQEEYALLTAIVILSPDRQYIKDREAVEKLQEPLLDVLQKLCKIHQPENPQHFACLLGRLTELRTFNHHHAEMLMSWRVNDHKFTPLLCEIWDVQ
Method in brief: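 Transient MRTU transfection, HepG2; 24 h dosing; RNA → RT-PCR → 6-FAM primer extension → HpaI digest → capillary electrophoresis fluorescence. Gain/loss of signal fitted relative to DMSO.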

[16] = ATG_GRE_CIS: Attagene CIS-FACTORIAL HepG2 Assay for human Glucocorticoid Response Elements (GRE) (AID 2282947); conditions: HepG2 GRE cis-reporter, Attagene multiplex mRNA; actives raise or lower the signal
Method in brief: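 HepG2 cells transiently transfected with multiple cis-promoter reporter units measure endogenous TF activity; 24 h compound exposure. Reporter mRNA quantified by RT-PCR, FAM labelling, HpaI digestion and capillary electrophoresis; bidirectional fit vs DMSO baseline.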

[17] = ATG_ISRE_CIS: Attagene CIS-FACTORIAL HepG2 Assay for human Interferon Regulatory Factor 1 (IRF1) binding to an Interferon-Stimulated Response Element (ISRE) (AID 2282948); conditions: HepG2 ISRE cis-reporter (Attagene), mRNA transcription readout; actives raise or lower the signal
Method in brief: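 Transfected HepG2 (multiple reporter transcription units, cis elements) dosed 24 h. RNA → oligo(dT) RT → PCR → 6-FAM primer extension → HpaI → CE. DMSO = negative control/baseline.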

[18] = ATG_M_32_CIS: Attagene CIS-FACTORIAL HepG2 Assay for M32 Transcription Factor (Internal Marker) (AID 2282949); conditions: HepG2 Attagene cis-factorial M32 reporter, mRNA; actives raise or lower the signal;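 also: background control marker of the multiplexed CIS panel rather than a real target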
Method in brief: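 Internal background marker read-out: RT-PCR/capillary electrophoresis fluorescence of reporter transcripts from transiently transfected HepG2 cells after 24 h chemical exposure. Activity fitted bidirectionally relative to DMSO negative control.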

[19] = ATG_M_06_CIS: Attagene CIS-FACTORIAL HepG2 Assay for M06 Transcription Factor (Internal Marker) (AID 2282950); conditions: HepG2 Attagene CIS-FACTORIAL M06 internal marker reporter; actives raise or lower the signal
Method in brief: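 HepG2 liver cells, 24 h exposure. Reporter transcripts from transfected cis-element constructs quantified by RT-PCR/capillary electrophoresis fluorescence. Bidirectional curve fit against DMSO.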

[20] = ATG_M_19_CIS: Attagene CIS-FACTORIAL HepG2 Assay for M19 Transcription Factor (Internal Marker) (AID 2282939); conditions: HepG2 Attagene CIS-FACTORIAL M19 internal marker reporter; actives raise or lower the signal
Method in brief: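 Signals come from fluorescence of labelled reporter-specific PCR fragments resolved by capillary electrophoresis, following 24 h treatment of HepG2 cells transfected with cis-promoter reporter units; activity was fitted in both directions relative to DMSO.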

Measured: AC50

O=NN1CCCCCC1
not listed: [20]
inactive: all other assays above

Nc1ccc(Br)cc1
not listed: [13] | [18]
inactive: all other assays above

Cc1cc(C)cc(C)c1
not listed: [9] | [15] | [16]
inactive: all other assays above

O=C1c2ccccc2C(=O)C1C(=O)C(c1ccccc1)c1ccc(Cl)cc1 (stereo not drawn)
active: [1] 5.27 µM | [3] 5.02 µM | [4] 8.58 µM | [7] 88.4 µM | [8] 13.1 µM | [10] 182 µM | [11] 11.9 µM | [12] 54.6 µM | [14] 166 µM | [17] 20 µM | [19] 88.4 µM
inactive: [2] | [5] | [6] | [9] | [13] | [16] | [18]

COc1nn(C(=O)NS(=O)(=O)c2ccccc2OC(F)(F)F)c(=O)n1C
not listed: [9] | [19]
inactive: all other assays above

CC1(C)COP(Oc2ccccc2)OC1
not listed: [9]
inactive: all other assays above

N#Cc1ccccc1N
not listed: [13]
inactive: all other assays above
